Source: PubChem (National Center for Advancing Translational Sciences (NCATS))
ELG1 genotoxic: induces genotoxicity in HEK293T cells with luciferase-tagged ELG1; HEK293T ELG1-luciferase reporter, luminescence, 16 h; hit rate 1.3% among 330,000; Potency, µM (series often up to 46 µM), for inactives: at the highest dose activity change, positive = activation, actives largely listed as activators; AID 504466; further: % of control where 0% means no effect; nearly all actives have a fitted effect of over 60% in size
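Genotoxic stress is detected as increased luminescence from luciferase-tagged ELG1 in HEK293T cells, measured with ONE-Glo after a 16 hr treatment at 37 °C.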
FLuc modulator: firefly luciferase modulation, counter-screen for miR-21 project. Potency, µM (series often up to 57.5 µM), inactives show at the top dose activity change, negative = inhibition, actives largely listed as inhibitors. AID 588342. hit rate 6.9% among 360,000. purified FLuc, Km substrates, luminescence inhibition. P08659;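 further: plate controls were vehicle for no effect and reference inhibitor for full effect; nearly all actives have a fitted effect of over 55% in size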
Target sequence (P08659 whole entry, looked up): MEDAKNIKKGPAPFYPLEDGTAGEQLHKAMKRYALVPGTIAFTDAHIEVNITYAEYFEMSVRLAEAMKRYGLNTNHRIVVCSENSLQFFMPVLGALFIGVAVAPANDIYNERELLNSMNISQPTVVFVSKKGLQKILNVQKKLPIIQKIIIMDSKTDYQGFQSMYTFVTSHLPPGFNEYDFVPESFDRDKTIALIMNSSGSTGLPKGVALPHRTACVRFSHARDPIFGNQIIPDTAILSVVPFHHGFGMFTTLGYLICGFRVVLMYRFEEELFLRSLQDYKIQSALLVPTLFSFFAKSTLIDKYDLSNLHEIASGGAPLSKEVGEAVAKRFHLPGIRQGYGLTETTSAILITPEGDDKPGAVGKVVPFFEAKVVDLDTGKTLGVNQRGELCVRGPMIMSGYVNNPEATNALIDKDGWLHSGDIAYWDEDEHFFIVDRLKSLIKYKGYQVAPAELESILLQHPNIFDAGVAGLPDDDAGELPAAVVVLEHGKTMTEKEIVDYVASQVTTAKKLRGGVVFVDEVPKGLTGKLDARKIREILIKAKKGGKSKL
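Purified P. pyralis luciferase, 10 nM final, with Km-level 10 uM D-luciferin and 10 uM ATP in 50 mM Tris acetate pH 7.5, 10 mM Mg acetate, 0.01% Tween-20, 0.05% BSA; 6-point qHTS titration about 60 µM downward; luminescence read.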
Rab9 prom act: activators of Rab9 promoter; Huh7 Rab9 promoter-luciferase reporter, luminescence, 24 h; Potency, µM (doses to about 9.22 µM), for the others: top-dose activation, negative = inhibition, usual class: activators; hit rate 2.8% among 320,000; AID 485297; further: % of control where 0% means no effect; nearly all actives have a fitted effect of over 60% in size
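Cell-based reporter: Huh7 stable for Rab9 promoter-driven luciferase, plated in reduced-serum medium with 10% FBS at 1500 cells/well, compound-treated 24 h at 37 °C, luminescence read after 10 min reagent.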
NPC1 prom act: activates the NPC1 promoter; Huh7 NPC1 promoter luciferase reporter, 24 h; Potency, µM (titrated, usually from 9.22 µM), without a hit: at the top dose activation, hits mostly activators; hit rate 2.4% among 320,000; further: % of control where 0% means no effect; nearly all actives have a fitted effect of over 60% in size
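Huh7 reporter cells (NPC1 promoter driving luciferase) are dosed with compound for 24 h at 37 °C, 5% CO2; luciferase detection reagent is then added and luminescence measured after 10 min at ambient temperature.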
ELG1 DNA repair: inhibitors of ELG1-dependent DNA repair in HEK293T cells. hit rate 2.3% among 330,000. HEK293T ELG1-luciferase reporter, luminescence, 16 h; DNA damage induced by 5-fluorouridine. Potency, µM (top dose mostly 46.1 µM), inactives show top-dose activity change, negative = inhibition, most hits filed as inhibitors. AID 504467; further: on the % scale 0 is the no-effect control and ±100 the full control effect; nearly all actives have a fitted effect of over 55% in size
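Quantitative HTS, concentration-response format. 2,000 cells/well co-treated with 5-fluorouridine and compound, 16 hr in 5% CO2 at 37 °C; ONE-Glo luminescence read after 30 min.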
SMN2 splice enh: increases expression of the SMN2 splice variant. HEK293 SMN2-luciferase splicing reporter, luminescence, 30-36 h. Potency, µM (top dose mostly 46.1 µM), inactives show at the top dose activity change, positive = activation, hits mostly activators. hit rate 2.8% among 210,000. AID 1458; further: % of control where 0% means no effect; nearly all actives have a fitted effect of over 55% in size
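HEK293 cells carry an SMN2 […]–luciferase reporter in which exon 7 inclusion puts luciferase in frame. Cells were plated 10-12 h before compound addition, then incubated 30-36 h at 37C. ONE-Glo luminescence was read; sodium butyrate at 4.5 mM final served as control.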
* marks the source's active call; other numbers are inactive results; ? = inconclusive; / = no result shown; [ ] = another dose, or the depositor's remark. An excerpt weighted towards active compounds, which were near 9.2% of everything screened. The call rests on the fitted dose curve; in most records, active means well fitted curve in the direction sought with a large enough effect; inconclusive means small, poorly fitted or top-dose-only effect, or another doubt; inactive means no such curve, though single readings can be large; an effect the other way counts as inactive or inconclusive. Potency means the concentration at half of the fitted maximal effect.

SMILES	ELG1 genotoxic	FLuc modulator	Rab9 prom act	NPC1 prom act	ELG1 DNA repair	SMN2 splice enh
C/C(=N\NC(=O)c1nnn(-c2nonc2N)c1-c1ccccc1)c1ccccc1O	5.2%	0.3%	-36.8%	-34.9%	1.83µM*	/
O=C(O)c1ccc(N/N=C/C2=Cc3ccccc3OC2)cc1	?	0.953µM*	1µM*	0.631µM*	?	/
Cc1ccc(/C=C/S(=O)(=O)NCC(=O)OCC(=O)N2CC(=O)Nc3ccccc32)cc1	-2.1%	-1.2%	9.3%	-2.3%	15.9%	/
COc1ccc(C(=O)Cn2nnc(-c3ccccc3NC(=O)C(F)(F)F)n2)cc1	0.8%	2.9%	9.5%	-0.4%	8.0%	?
Cc1cccc(-n2c(C)c(-c3ccccc3)[nH]c2=S)c1	-0.5%	-15.3%	-3.5%	-0.5%	3.6%	/
O=[N+]([O-])c1ccc(N2CCN(C(=S)c3cccc([N+](=O)[O-])c3)CC2)cc1	-4.1%	-15.5%	-11.3%	-5.5%	3.0%	/
Cc1cc(=O)oc2cc(OCC(=O)Nc3c(C(C)C)cccc3C(C)C)ccc12	/	-11.0%	/	/	/	4.7%
CCOc1ccc(N=Nc2c(=O)[nH]n3c(=O)cc(C)[nH]c23)cc1	?	4.78µM*	2.82µM*	?	?	?
O=C(Nc1ccc(CN2CCCCC2)cc1)Nc1ccccc1Cl	16.5%	16.9µM*	28.0%	22.3%	?	?
COc1ccc(C(=O)N2CCCC(c3ccccc3)C2)cc1 (configuration not stated)	0.7%	-2.4%	0.6%	0.9%	3.7%	-8.6%
COc1ccc(/C(N)=N/OC(=O)c2ccco2)cc1OC	?	?	?	?	?	11.2µM*
O=C(O)c1cccnc1Nc1ccc(Cl)cc1	-0.4%	16.9µM*	?	21.6%	?	10µM*
Cc1ccc(Cl)cc1N1CCN(C(=O)c2ccc(C)c(-n3c(C)nc4cccnc43)c2)CC1	/	-7.7%	/	/	/	/
CCOC(=O)c1ccccc1NC(=S)N1CCN(C2CCCCC2)CC1	-5.4%	-1.1%	-8.2%	-0.9%	-11.0%	-40.3%
CCS(=O)(=O)N1CC(=O)N(c2ccc(Cl)cc2)C(C)(C(=O)NC2CCCCC2)C1 (configuration not stated)	/	-1.2%	/	/	/	/
COc1ccccc1N(CC(=O)NC1CCCC1)C(=O)CCC(=O)Nc1ccccn1	-3.3%	1.3%	3.3%	-2.6%	3.8%	/
COc1cccc(-c2nc3c(c(C)nn3-c3ccccc3)c3cc(OC)c(OC)cc23)c1	/	-0.8%	/	/	/	1.0%
CCOC(=O)c1c(NC(=O)c2cc(=O)c3cc(C)cc(C)c3o2)sc(C)c1C	/	-1.8%	/	/	/	5.9%
O=C(NCc1ccc(F)cc1)N1CCN(C(=O)c2ccccc2)CC1	1.2%	/	11.6%	-5.0%	-3.8%	/
CCN(CC)C(=O)COc1ccc(/C=C(\C#N)S(=O)(=O)c2ccccc2)cc1OC	3.6%	7.8%	-1.9%	-2.3%	3.8%	3.0%
COc1ccc(CCNC(=O)CN2C(=O)NC(C)(c3ccc([N+](=O)[O-])cc3)C2=O)cc1 (configuration not stated)	-0.9%	5.6%	14.5%	0.2%	-3.3%	20.3%
Cc1ccc(S(=O)(=O)N2CCN(c3ncnc4sccc34)CC2)cc1	-10.4%	2.5%	-20.9%	-24.2%	9.2µM*	/
CCOc1ccc(NC(=O)c2ccc(CNc3c(N4CCCC4)c(=O)c3=O)cc2)cc1	4.1%	13.5µM*	6.4%	-3.5%	12.8%	/
Cc1ccc(NC(=O)CN2C(=O)NC3(CCc4ccccc43)C2=O)cc1S(=O)(=O)N1CCCCC1 (configuration not stated)	-5.0%	2.6%	0.6%	-3.1%	?	/
COc1ccc(NC(=O)c2c(Cl)n(C)c3ccccc23)cc1	16.8%	9.53µM*	27.6%	27.5%	?	?
SMILES	ELG1 genotoxic	FLuc modulator	Rab9 prom act	NPC1 prom act	ELG1 DNA repair	SMN2 splice enh
O/N=C/c1ccccc1OCc1ccc(Cl)cc1	14.9%	16.9µM*	?	?	?	-5.6%
Cc1cc(NC(=O)c2cccs2)ncc1NC(=O)c1cccc(F)c1	?	19µM*	3.16µM*	27.4%	?	?
O/N=C/c1ccccc1OCc1ccccc1Cl	1.9%	-5.3%	0.9%	2.9%	?	0.9%
O=C(Nc1nccc(-c2cccs2)n1)c1ccccc1Cl	4.6%	-17.4%	18.3%	5.9%	?	-1.8%
COCCN1C(=O)N(c2ccc(OC)cc2)C(=O)C1CC(=O)Nc1cccc(F)c1 (configuration not stated)	0.3%	2.5%	3.8%	-5.2%	-5.1%	/
COc1ccc(CNC(=O)c2ccc(N(C)S(=O)(=O)c3ccc(C)cc3)cc2)cc1	-3.2%	1.4%	0.5%	-0.2%	20.6µM*	/
CN(C)c1ccc(C(=O)NCC2CCCO2)cc1 (configuration not stated)	?	?	27.9%	?	?	25.1µM*
O=C(Nc1ccc(-c2csc(Nc3ccccc3)n2)cc1)c1ccccc1	10.0%	13.5µM*	-0.1%	-4.5%	-22.9%	/
CCn1c(SCC(=O)NC2CCCC2)nnc1C(C)C	3.9%	1.2%	-3.0%	1.4%	4.2%	/
COc1cccc(CNC(=O)CCNS(=O)(=O)c2ccc3c(c2)CC(C)N3C(C)=O)c1 (configuration not stated)	-0.6%[9.26 µM]	0.0%	-2.9%	-0.8%	8.2µM*	/
O=C(CSc1nnc(C2CC2)n1CC1CCCO1)Nc1ccccc1Cl (configuration not stated)	1.2%	0.3%	2.2%	0.9%	-0.6%	/
c1csc(-c2nc3nc4ccccc4nc3n2Cc2ccc3c(c2)OCO3)c1	-1.2%	2.69µM*	?	29.4%	?	?
Cc1ccc([S+](=O)([O-])N(c2ccccc2)[S+](=O)([O-])C(F)(F)F)cc1	/	/	/	/	/	-5.5%
O=S1(=O)C=C(Sc2nc3cc(Cl)ccc3o2)c2ccccc21	-21.8%	-17.9%	-73.1%	-24.7%	20.6µM*	/
O=S(=O)(c1ccc(Oc2ccc(Cl)cc2)c(S(=O)(=O)N2CCCCC2)c1)N1CCCCC1	-1.1%	2.8%	-1.4%	-3.2%	-2.8%	-9.7%
O=C(O)c1ccc2c(c1)C(=O)N(CCC1=CCCCC1)C2=O	-2.3%	-8.0%	-8.7%	-0.1%	6.2%	2.1%
CN(c1ccccc1)S(=O)(=O)c1cccc(NC(=O)c2ccc3ncsc3c2)c1	-10.4%	-4.3%	-12.7%	-6.9%	14.6µM*	/
c1ccc2nc3c(cc2c1)CCCCC3	-0.1%	?	-0.2%	3.3%	28.0%	/
C=CCn1c(N)c(C(=O)OCCC)c2nc3ccccc3nc21	-4.2%	-8.4%	5.5%	2.8%	16.4µM*	/
COc1ccc(NC(=O)c2cc(-c3ccco3)on2)cc1OC	?	-4.8%	1.8%	1.7%	?	/
O=c1c2cc(Cl)ccc2nc(-c2ccc([N+](=O)[O-])cc2)n1O	-9.6%	?	0.7%	-4.9%	18.3µM*	-42.0%
Cn1c(-c2ccccn2)[n+](C)c2ccccc21	0.5%	-1.8%	1.4%	-11.1%	9.3%	/
COc1ccc(OC)c(NC(=O)Nc2ccc3c(c2)CCC3)c1	-4.7%	26.9µM*	0.7%	2.3%	-2.8%	/
